Assay outcomes from PubChem.
The list is not random: actives were taken first. Their share in the collection is about 1.2%.
GSH fluor: GSH bead compound fluorescence profile; GSH beads flow cytometry, compound fluorescence 488/530 nm; stronger effect = higher value; fluorescence (KMESF) at 10 µM; 190,000 compounds, 0.25% hits; in the data active means fluorescence above about 89;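 further: glutathione beads carrying GST-tagged Bcl family fusion proteins plus one bare bead set; values are compound well signal with DMSO vehicle wells as background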
RGS7-Gao reg: regulators of human RGS7-Galphao interaction; Multiplexed bead flow cytometry, RGS7-Galphao binding; actives lie on both sides; binding response (% of control), % at 10 µM; 220,000 compounds, 0.35% hits; in the data active means binding response below about 49% or above about 150%; inconclusive means no clear call, values can overlap the other calls; inactive means in between;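 further: fluorescent Galphao held in activated GDP-AlF4 state binding bead-coupled RGS7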
RGS16-Gao: modulates binding between human RGS16 and Galphao. O15492+P09471. bead-based flow cytometry RGS16-Galphao binding, fluorescence; actives lie on both sides. binding response (% of control), % at 10 µM. 220,000 compounds, 0.38% hits. AID 1441;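 further: Galphao activated by GDP with aluminum fluoride before binding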
Avidin bead fluor: compound fluoresces at 488/530 nm on avidin beads. compound fluorescence 488/530 nm, flow cytometry; stronger effect = higher value. fluorescence (KMESF) at 10 µM. 220,000 compounds, 0.38% hits; in the data active means fluorescence above about 47
RGS8-Gao: regulators of human RGS8-Galphao interaction | multiplexed bead flow cytometry, RGS8-Galphao binding; actives lie on both sides | response (percent of control binding), % at 10 µM | 220,000 compounds, 0.34% hits | AID 1423; in the data active means response below about 60% or above about 140%; inactive means in between;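 further: Galphao activated as the GDP aluminium fluoride complex binding bead-coupled RGS8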
RGS4-Gao reg: human RGS4-Galphao interaction regulation; 220,000 compounds, 0.33% hits; binding response (% of control), % at 10 µM; Multiplexed bead flow cytometry, RGS4-Galphao binding; actives lie on both sides; AID 1415; P09471; in the data active means binding response below about 49% or above about 150%; inactive means in between;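 further: fluorescent Galphao activated with aluminum fluoride binding bead-coupled RGS4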
RGS-Gao: regulators of human RGS4-Galphao interaction | RGS4–Galpha-o binding response, % at 10 µM | AID 1504 | multiplexed bead flow cytometry, RGS–Galpha-o binding | shares compounds with RGS16-Gao | 1,600 compounds, 99% hits;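 further: fluorescently labeled Galpha-o bound to GDP with aluminium fluoride binding biotinylated RGS beads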
Avidin counter: interferes with biotinylated probe binding to avidin beads; streptavidin beads, fluorescein-biotin binding, flow cytometry; inhibition, % at 10 µM; shares compounds with RGS16-Gao; 1,700 tested, under 10 active;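 active means inhibition above 50%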;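 further: median green fluorescence of gated singlet beads compared with DMSO control wells; 0% = DMSO wells and 100% = complete loss of bead fluorescence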
RGS8-Gao single: RGS8-Galphao interaction regulation, single point confirmation; bead-based flow cytometry RGS8-Galphao binding, fluorescence; actives lie on both sides; binding response (% of control), % at 10 µM; AID 1836; shares compounds with RGS16-Gao; 1,700 compounds, 3% hits; in the data active means binding response below about 72% or above about 130%; inactive means in between;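 further: Galphao activated as GDP AlF4 complex before binding bead RGS8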
RGS7-Gao single: confirmation of regulators of human RGS7-Galphao interaction; response (percent of control binding), % at 10 µM; 1,700 compounds, 7.8% hits; shares compounds with RGS16-Gao; AID 1837; bead-based flow cytometry RGS7-Galphao binding; actives lie on both sides; in the data active means response below about 75% or above about 130%; inactive means in between;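 further: fluorescent Galphao activated with GDP and aluminum fluoride binding bead-coupled RGS7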
RGS16-Gao conf: RGS16-Galphao interaction regulation, single point confirmation; shares compounds with RGS16-Gao; bead-based flow cytometry, RGS16-Galphao binding; actives lie on both sides; response (% of control binding), % at 10 µM; 1,700 compounds, 4% hits; in the data active means response below about 74% or above about 130%; inactive means in between;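 further: Galphao activated as the GDP aluminium fluoride complex binding bead-coupled RGS16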
RGS4-Gao single: confirmation of regulators of human RGS4-Galphao interaction | RGS4-Galphao binding, multiplexed bead flow cytometry; actives lie on both sides | 1,700 compounds, 4% hits | AID 1840 | shares compounds with RGS16-Gao | binding response (% of control), % at 10 µM; in the data active means binding response below about 74% or above about 130%; inactive means in between
RGS19-Gao single: confirmation of regulators of human RGS19-Galphao interaction | shares compounds with RGS16-Gao | bead-based flow cytometry RGS19-Galphao binding; actives lie on both sides | response (percent of control binding), % at 10 µM | 1,700 compounds, 5% hits; in the data active means response below about 50% or above about 160%; inactive means in between;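 further: 100% = no compound control and 0% = blank background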
Target sequence (P09471 whole entry, looked up): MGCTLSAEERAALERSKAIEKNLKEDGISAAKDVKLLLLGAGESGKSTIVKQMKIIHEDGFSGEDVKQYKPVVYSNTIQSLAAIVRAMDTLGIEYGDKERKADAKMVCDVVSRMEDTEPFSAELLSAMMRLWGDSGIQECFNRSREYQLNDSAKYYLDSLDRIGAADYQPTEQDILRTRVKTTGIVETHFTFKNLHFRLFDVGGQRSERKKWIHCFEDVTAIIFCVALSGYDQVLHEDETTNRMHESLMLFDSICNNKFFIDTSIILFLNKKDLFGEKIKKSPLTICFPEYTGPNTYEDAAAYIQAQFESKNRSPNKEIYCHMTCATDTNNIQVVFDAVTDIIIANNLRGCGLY
Target sequence (P49795 whole entry, looked up): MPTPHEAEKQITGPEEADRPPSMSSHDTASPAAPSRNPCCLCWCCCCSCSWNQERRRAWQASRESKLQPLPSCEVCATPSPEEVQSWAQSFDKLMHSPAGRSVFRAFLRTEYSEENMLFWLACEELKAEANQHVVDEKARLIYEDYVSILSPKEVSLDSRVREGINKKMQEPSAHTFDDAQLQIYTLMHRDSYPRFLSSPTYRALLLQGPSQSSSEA
* hit, by the source's call; i = inactive; ? = inconclusive; . = not tested or not shown; [ ] = dose if it differs, or a comment. Unless noted, how the calls were made is not given here.

SMILES	GSH fluor	RGS7-Gao reg	RGS16-Gao	Avidin bead fluor	RGS8-Gao	RGS4-Gao reg	Avidin counter	RGS8-Gao single	RGS7-Gao single	RGS16-Gao conf	RGS4-Gao single	RGS19-Gao single	others
O=C(CSc1nc2ccccc2s1)N/N=C/c1ccco1	10	100	101	4	102	98	.	.	.	.	.	.
Cc1c(C(=O)NC(C)CCc2ccccc2)cccc1[N+](=O)[O-] (stereo unspecified)	7	104	113	19	106	106	.	.	.	.	.	.
CCn1c(CC(=O)Nc2ccccc2)n[nH]c1=S	11	98	109	12	104	100	.	.	.	.	.	.
Cc1ccc(C(=O)NCC(=O)OC(C)C(=O)Nc2ccc(N(C)C)cc2)cc1C (stereo unspecified)	10	?	92	8	95	92	.	.	.	.	.	.
CCC(C)C(=O)Nn1c(C2CC2)nc2cc(OC)c(OC)cc2c1=O (stereo unspecified)	11	?	93	12	95	91	.	.	.	.	.	.
COc1ccccc1N1CCN(C(=O)CSc2nc(N)cc(=O)[nH]2)CC1	12	277*[activator]	113	201*	89	88	1	104	106	106	105	129	RGS-Gao=88*
Cn1cc(Br)c(C(=O)Nc2ncc(Br)s2)n1	8	12*	8.7*	0	14*	15*	1	102	90	97	92	100
Cc1c(C(=O)OC(C)C)[nH]c2c1C(=O)CC(C)(C)C2	13	100	99	33	100	102	.	.	.	.	.	.
O=C(c1cc2cccc([N+](=O)[O-])c2oc1=O)N1CCOCC1	.	?	103	8	100	102	.	.	.	.	.	.
O=C(O)c1ccccc1N/C=C\[N+](=O)[O-]	21	99	101	8	101	102	.	.	.	.	.	.
CCOC(=O)/C(C#N)=C/Nc1cc(OC)ccc1OC	9	107	120	4	106	103	.	.	.	.	.	.
COc1ccc(NC(=O)c2cccc(Cn3cc(Br)cn3)c2)cn1	32	101	100	16	100	99	.	.	.	.	.	.
COc1ccc(N/C=C/C(=O)c2ccc(Cl)cc2)cc1	10	125	61	11	60*	128	-1	99	102	104	102	100	RGS-Gao=128*
COc1ccccc1NC(=O)C1CCCCC1	26	158*[activator]	100	90*	97	107	.	.	.	.	.	.	RGS-Gao=107*
Cc1ccc2nc(-c3cccnc3)c(Nc3ccccc3C)n2c1	70	98	99	9	100	98	.	.	.	.	.	.
C/C=C/CSc1nc2c(c(=O)[nH]c(=O)n2C)n1Cc1ccc(C)cc1	13	107	99	6	96	99	.	.	.	.	.	.
CC(=O)NC(C)c1ccc(Cl)c(Cl)c1 (stereo unspecified)	32	133	i	5	156*[activator]	139	.	.	.	.	.	.	RGS-Gao=139*
